Common to all, as to assay: NCI-60 one-dose screen, 48 h (100 = growth as untreated, 0 = no growth, -100 = all killed)
What all share (conditions): 10 µM

Assay [1] has as its system SK-MEL-2 melanoma.
Assay [2] concerns EKVX NSCLC.
Assay [3] has as its system SN12C renal.
The test system of assay [4] is UO-31 renal.
The subject of assay [5] is TK-10 renal.
Assay [6] concerns ACHN renal.
The test system of assay [7] is CAKI-1 renal.
The test system of assay [8] is A498 renal.
Assay [9] concerns CCRF-CEM leukemia.
Assay [10] concerns MOLT-4 leukemia.
The subject of assay [11] is SR leukemia.
In assay [12] the test system is RPMI-8226 leukemia.
Assay [13] has as its system OVCAR-8 ovarian.
Assay [14] relates to OVCAR-5 ovarian.
In assay [15] the test system is OVCAR-4 ovarian.
Assay [16] deals with SK-OV-3 ovarian.
Assay [17] relates to IGROV1 ovarian.
The subject of assay [18] is OVCAR-3 ovarian.
Assay [19] deals with HS 578T breast.
Assay [20] concerns NCI/ADR-RES ovarian.

Compounds without any hit were thinned out: in the full panel of roughly 83,000, 20% have a hit.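 Note: values are percent growth. 100 is the growth of untreated cells, values between 100 and 0 indicate rising inhibition; between -100 and 0 indicates cell death.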 Unmarked numbers belong to inactive results. Calls of active or inactive are those of the source. How the source made its calls: active means growth percent below 10; inactive means the rest.

Take `COc1cc(/C=C/c2cc(/C=C/c3ccc(O)c(OC)c3)n(C(=O)Nc3ccc(C)cc3)n2)ccc1O`: the growth in [1] is -14% (active); in assay [2], 20.3%; in assay [3], 18.3%; in assay [4], 0.972% (active); in [5] it was 28.5%; in assay [6], 16.1%. The growth in assay [7] is 8.65% (active); in [8] it was -12% (active); in [9], 0.439% (active); in [10] it was 0.114% (active); in [11] it was -14.7% (active); in [12], -14.5% (active). The growth was -2.98% (active) in assay [13]; 20.5% in assay [14]; 16.1% in assay [15]; -29.1% (active) in [16]; 4.76% (active) in assay [17]; -34.1% (active) in [18]. For the same compound, the growth in assay [19] was -16% (active); in assay [20], 20.5%.

Consider `CCC(=O)OC1CCC2C3CCC(=O)OC3C(C)(CCC(=O)O)CC12C` (stereo not drawn), for which the growth was 12.7% in [1]; 8.81% (active) in assay [2]; 55.5% in assay [3]; 47.1% in assay [4]; 47% in assay [5]; 43.9% in [6]. The growth is -4.08% (active) in assay [7]; -71.5% (active) in [8]; -14.8% (active) in [9]; -0.59% (active) in assay [10]; -21.1% (active) in assay [11]; 6.49% (active) in assay [12]. Besides, the growth is 61.4% in assay [13]; 59% in [14]; 65.8% in assay [15]; 51.6% in assay [16]; 25.4% in [17]; 5.37% (active) in assay [18]. In addition, the values for the growth in [19] and in [20] were -28.7% (active) and 15.8%, respectively.

Take `Cc1ccc(-n2nnnc2N)c(C)c1`: the growth in [1] is 114%; in assay [2], 98.5%; in assay [3], 113%; in assay [4], 94.6%; in [5], 136%; in assay [6] it was 102%. For the same compound, the growth in assay [7] was 94.5%; in assay [8], 80%; in [9] it was 112%; in assay [10] it was 109%; in assay [11], 112%; in [12], 109%. For the same compound, the growth in assay [13] was 108%; in assay [14], 107%; in assay [15], 99%; in assay [16], 113%; in assay [17], 123%; in [18] it was 113%. In addition, the growth in assay [19] is 99%.

Turning to `COc1ccc(/C(C#N)=C/c2ccccc2OC)cc1`, the growth is 15.9% in assay [1]; 64.6% in assay [2]; 47.3% in assay [3]; 52.2% in assay [4]; 53% in [5]; 44.1% in assay [6]. Moreover, the growth in assay [7] is 39%; in [8], 25.6%; in assay [9] it was 16.2%; in assay [10], 21.3%; in assay [11] it was 34.7%; in assay [12], 52.3%. The growth in [13] was 53.5%; in assay [14] it was 55.5%; in assay [15], 89.9%; in assay [16] it was 33.2%; in assay [17], 31.9%; in assay [18], 25.8%. Besides, the growth in assay [19] is 47.8%; in assay [20] it was -0.0917% (active).

`COc1ccc(C(=O)N/N=C/c2cc(C(F)(F)F)ccc2Cl)cc1`: the growth in assay [1] was 104%; in assay [2], 75.7%; in [3], 93.6%; in assay [4], 88.9%; in assay [5] it was 107%; in [6], 108%. In addition, the growth is 89.2% in assay [7]; 67% in [8]; 103% in assay [9]; 92.5% in [10]; 102% in assay [11]; 121% in assay [12]. Further, the growth in [13] was 102%; in [14], 95.5%; in [15] it was 91.7%; in assay [16], 99.8%; in assay [17] it was 106%; in assay [18] it was 108%. In addition, the growth is 92.6% in assay [19] and 90.9% in assay [20].

As to `Oc1cccc(-c2nc3sccn3c2-c2ccncn2)c1`, the growth is 83.7% in [1]; 92.8% in assay [2]; 92.1% in assay [3]; 76.8% in assay [4]; 123% in [5]; 97.8% in assay [6]. In addition, the growth in [7] was 69.8%; in [8], 119%; in assay [9] it was 94.1%; in assay [10], 101%; in assay [11], 60.1%; in assay [12], 118%. Further, the growth in [13] is 102%; in [14], 119%; in assay [15], 114%; in [16], 88.4%; in assay [17], 91.2%; in [18], 114%. Further, the growth in assay [19] was 81.7%.

On to `Brc1ccc2c(c1)-c1ccccc1C1=NCCN12`, for which the growth in assay [1] is -39.7% (active); in assay [2], -2.72% (active); in assay [3], -7.57% (active); in [4] it was -16.6% (active); in assay [5], -12.5% (active); in [6], -22.2% (active). The growth in assay [7] was -5.84% (active); in assay [8], -75.7% (active); in [9], -12% (active); in [10], -7.7% (active); in assay [11], -0.353% (active); in assay [12] it was 1.99% (active). For the same compound, the growth was -11.3% (active) in assay [13]; -8.25% (active) in assay [14]; 0.91% (active) in [15]; -3.44% (active) in assay [16]; 27.1% in [17]; -32.7% (active) in [18]. The growth in assay [19] is 37%; in assay [20], -18% (active).

As for `CCOC(=O)C1=CSC2=NC3=C(CCC/C3=C\c3ccc(Cl)cc3)C(c3ccc(Cl)cc3)N12` (stereo not drawn), the growth is 106% in [1]; 91.6% in assay [2]; 95% in assay [3]; 95.2% in [4]; 119% in assay [5]; 107% in assay [6]. In addition, the growth in assay [7] is 103%; in [8], 78.1%; in assay [9] it was 87.8%; in [10], 82.2%; in assay [11], 89.6%; in [12], 6.15% (active). The growth was 93.7% in [13]; 103% in [14]; 94.7% in assay [15]; 94.7% in assay [16]; 109% in assay [17]; 100% in assay [18]. Besides, the growth is 91.9% in [19] and 98.1% in assay [20].

The record behind these values is PubChem BioAssay (NCI).
